Screening data: PubChem, The Scripps Research Institute Molecular Screening Center
PME-1 primary: PME-1 (human) inhibition. Q9Y570. inhibition, % at 5.9 µM. 320,000 tested, 0.53% active. recombinant PME-1, FP-Rh probe fluorescence polarization;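 active = inhibition above the campaign mean of all compounds plus 3 SD, cut at about 26% in these data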;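 note: competitive labeling of PME-1 active site by serine hydrolase directed probe; 0% = PME-1 with DMSO and 100% = wells lacking PME-1 enzyme; inhibitors block probe labeling so polarization falls and inhibition rises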
Fam108B inh: blocks mouse Fam108B hydrolase in RBBP9 counter-screen | AID 1947 | inhibition, % at 9.51 µM | recombinant Fam108B, FP-Rh probe fluorescence polarization | 300,000 tested, 0.33% active;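 active = inhibition above the screen mean inhibition plus 3 SD, computed separately per campaign, cut at about 18% in these data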;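 note: inhibitors lower polarization as less probe binds the enzyme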
PAD4 inh: inhibitors of human PAD4; Q9UM07; recombinant PAD4, RCA probe fluorescence polarization; inhibition, % at 6.36 µM; 330,000 tested, 0.41% active; AID 485272;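 active = percent inhibition above a cutoff equal to the mean of all tested compounds plus 3 SD, cut at about 15% in these data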;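 note: 0% = PAD4 with RCA probe and DMSO and 100% = probe without PAD4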
pPAFAH FP inh: pPAFAH (human) enzyme inhibition. 330,000 tested, 1.5% active. recombinant pPAFAH, FP-rhodamine probe fluorescence polarization. Q13093. inhibition, % at 3.39 µM;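 active = inhibition above the mean inhibition across the screen plus 3 SD, cut at about 25% in these data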;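 note: inhibitors block binding of the rhodamine activity-based probe so polarization drops; 0% = enzyme with DMSO and 100% = wells lacking pPAFAH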
GSTO1 inh: counter-screen for RBBP9 inhibitors: inhibitors of human GSTO1; recombinant GSTO1, activity-based probe fluorescence polarization; inhibition, % at 5.96 µM; 300,000 tested, 1.1% active;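 active = inhibition above the campaign mean inhibition plus 3 SD, cut at about 35% in these data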;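 note: 0% = GSTO1-1 with DMSO and 100% = wells lacking GSTO1-1 enzyme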
Target sequence (P78417 whole entry, looked up): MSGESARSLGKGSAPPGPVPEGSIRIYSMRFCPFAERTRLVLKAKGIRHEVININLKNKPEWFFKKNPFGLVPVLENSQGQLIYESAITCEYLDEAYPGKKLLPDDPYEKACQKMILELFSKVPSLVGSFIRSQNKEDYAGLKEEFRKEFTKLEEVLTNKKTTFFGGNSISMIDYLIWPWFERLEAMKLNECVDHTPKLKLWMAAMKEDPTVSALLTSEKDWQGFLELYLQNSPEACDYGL
pPAFAH FP conf: pPAFAH (human) inhibition, confirmed. inhibition, % at 3.39 µM. 2,300 tested, 72% active. shares compounds with pPAFAH FP inh. recombinant pPAFAH, FP-Rh probe fluorescence polarization;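 active = mean inhibition of the triplicate above the hit cutoff set for the earlier primary screen, cut at about 25% in these data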;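 note: 0% = enzyme with DMSO and 100% = wells lacking pPAFAH enzyme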
An asterisk follows results filed as active; · = no result shown. Hits are enriched below; roughly 2.3% of the tested compounds scored in any of these assays.

SMILES | PME-1 primary | Fam108B inh | PAD4 inh | pPAFAH FP inh | GSTO1 inh | pPAFAH FP conf
O=C(CCn1c(=O)oc2cc(Cl)ccc21)Nc1ccc(N2CCOCC2)cc1 | 2 | 2 | 1 | 5 | 1 | ·
CCOc1ccc(/C=C/C(=O)c2cc(Br)ccc(=O)c2O)cc1 | -2 | 6 | 0 | 38* | 5 | 28*
O=C(NNS(=O)(=O)c1ccc(C(F)(F)F)cc1)c1cnn(-c2ccccc2)c1C(F)(F)F | -2 | 0 | 3 | 1 | 0 | ·
Cc1ccc(C(=O)CSc2nnc(-c3c[nH]c4ccccc34)o2)cc1 | -7 | -4 | -4 | 48* | 24 | 3
O=C(NC1CCCCCC1)c1c(O)c2ccccc2[nH]c1=O | -1 | 1 | -5 | 2 | 1 | ·
Oc1c(Cl)cc(Cl)cc1/C=C/c1ccc2cccc(O)c2n1 | 6 | 6 | -5 | 51* | -2 | 49*
Cc1csc(SC(C)C(=O)NCC2CCCO2)n1 (stereo unspecified) | -5 | 3 | -2 | 8 | 0 | ·
O=C(CN(Cc1ccccc1Cl)C(=O)c1csnn1)NCc1ccc2c(c1)OCO2 | 5 | 2 | 0 | 3 | 7 | ·
Cc1ccc(Sc2ccc(C(=O)N3CCOCC3)cc2[N+](=O)[O-])cc1 | 11 | -4 | -2 | 17 | -1 | ·
O=C(CCCCCN1C(=O)c2cccc3cccc(c23)C1=O)NCc1cccnc1 | 2 | -4 | 3 | 49* | 2 | 3
CCC1(C)Cc2ccccc2C(=O)N1 (stereo unspecified) | -2 | 1 | -8 | -5 | 3 | ·
CCOCCCNC(=O)c1ccc(N2CCCC2)c(NS(=O)(=O)c2ccc(C)cc2)c1 | 8 | 11 | 0 | 52* | 10 | 3
CC1(c2cccc(Br)c2)NC(=O)N(CC(=O)c2ccc3c(c2)OCCO3)C1=O (stereo unspecified) | · | · | -1 | 38* | · | 2
COc1ccc(NC2CCCN(C(=O)C3=NN(C)C(=O)CC3)C2)cc1OC (stereo unspecified) | 3 | -1 | -2 | 4 | 0 | ·
Cc1ccc(NS(=O)(=O)c2ccc(NC(=O)CN(c3cc([N+](=O)[O-])ccc3C)S(C)(=O)=O)cc2)c(C)c1 | -49 | -44 | 2 | 42* | -11 | 51*
CC(C)(c1ccccc1)c1ccc(OCCCN2CCNCC2)cc1 | 5 | 6 | 3 | 39* | 3 | 25*
Cc1cccc(N=C2NC(=O)/C(=C/C=C/c3ccco3)S2)c1C | 2 | 11 | -8 | 71* | 16 | 66*
C[C@H]1COC2=C1C(=O)C(=O)c1c2ccc2c1CCCC2(C)C | 11 | 10 | -10 | 80* | 68* | 74*
CCNc1ccc(Br)cc(C(=O)/C=C/c2ccccc2Cl)c1=O | 2 | 7 | 0 | 46* | 30 | 28*
Cc1c(C(=O)Nc2cc(F)ccc2F)sc2nc3n(c(=O)c12)CCCCC3 | 4 | -4 | -1 | -3 | -3 | ·
COC(=O)c1ccccc1NC(=O)CCC(=O)N1CCSc2ccccc21 | 6 | -2 | 2 | 41* | 1 | 4
Cn1c2ccccc2c(=O)c2ccc(NCCc3cccs3)cc21 | · | · | -2 | 38* | · | 16
O=[N+]([O-])c1ccc(N2CCN(S(=O)(=O)Cc3ccccc3)CC2)cc1N1CCOCC1 | 1 | 2 | 0 | 1 | 1 | ·
Nc1ccc(O)cc1C(=O)OCC(=O)c1ccc(C2CCCCC2)cc1 | 5 | 16 | -8 | 51* | 10 | 26*
C/C(=N\NC(=O)c1cc2ccccc2cc1O)c1ccc2c(c1)OCO2 | 14 | 4 | 0 | 55* | 1 | 6
COC(=O)c1ccc(C(c2c(C)[nH][nH]c2=O)c2c(C)[nH][nH]c2=O)cc1 | 6 | -5 | -17 | -2 | 9 | ·
Nc1n[nH]c(N)c1N=Nc1ccc(Cl)cc1Cl | 16 | 4 | -6 | 6 | -2 | ·
COc1cccc(-c2ccc(SCC(=O)N3CCc4ccccc43)nn2)c1 | -10 | -11 | 3 | -2 | -3 | ·
CC(NC(=S)Nc1cccc(F)c1)C(c1cccs1)N1CCOCC1 (stereo unspecified) | -2 | -1 | -4 | 47* | -13 | 2
COc1ccc(/C=C2/C(=O)N(c3nc4ccccc4s3)N=C2CSc2ccc(Cl)cc2)cc1 | -1 | 1 | -9 | 51* | 9 | 18
